In PMC7819943, “Rice protein-binding microarrays: a tool to detect cis-acting elements near promoter regions in rice”:
Over roughly 68,000 sequences, “fluorescence intensity (a.u.)” has its median near 9,100; the highest 2% begin near 16,000. Only a selection was taken, and the highest values are over-represented in it overall.

target: OsWRKY34 (Oryza sativa, UniProt Q0JBA9 1-250); test: protein-binding microarray (RPBM); PBS, 2% BSA, 51.3 ng/ul salmon testes DNA, 50 uM zinc acetate, 200 nM TF, 25 C, 1 h; high values mean tight binding; conditions: protein: recombinant; tags: N-terminal polyhistidine and DsRed monomer fusion (pET32a); label: CyDye5-dUTP incorporated in the synthesized complementary strand; 3' TTTTT single-stranded linker to array surface; dsDNA, one strand shown
Summary of the method: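 The binding signal for each feature is its fluorescence intensity in arbitrary units. An Axon 4000B scanner was used to read a custom Agilent array that had been made double-stranded with Cy5-dUTP primer extension, blocked with 2% BSA, incubated at 25 °C for 1 h with 200 nM protein in PBS, 2% BSA, salmon testes DNA and 50 µM zinc acetate, and washed. The protein was an N-terminal polyhistidine–DsRed transcription factor fusion from E. coli BL21-CodonPlus, purified on Ni–NTA.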

OsWRKY34, sequence (Q0JBA9 entry or part of it): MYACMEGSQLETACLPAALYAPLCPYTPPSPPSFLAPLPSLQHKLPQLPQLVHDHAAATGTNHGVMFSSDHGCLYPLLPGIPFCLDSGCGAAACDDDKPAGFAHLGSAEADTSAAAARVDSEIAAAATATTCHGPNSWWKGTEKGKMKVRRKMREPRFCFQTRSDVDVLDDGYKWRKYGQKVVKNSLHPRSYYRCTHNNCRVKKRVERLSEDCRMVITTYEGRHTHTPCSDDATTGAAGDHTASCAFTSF

| Sequence | binding signal |
| --- | --- |
| GAGCCCGTACTCATTTCTCGCCAAGTGCACCACTTCACTCCGGAGTCACCTAGTGCAG | 10700 fluorescence intensity (a.u.) |
| GAAGCTTCCTCGTCGTCCTTTGTTGGGTTGGGTTGGGTTGCGGAGTCACCTAGTGCAG | 21000 fluorescence intensity (a.u.) |
| GCTGTACCAGTACTGACCGGGGTGGGGTGGCGGGAGCGGACGGAGTCACCTAGTGCAG | 14600 fluorescence intensity (a.u.) |
| CTGTTGTTCTGTATATTGTGGTGGGTGTTGATTTGCGGGTCGGAGTCACCTAGTGCAG | 12800 fluorescence intensity (a.u.) |
| TCTTAAGCGTGTTCATGGGTCTTGTTATGCTCAAGTCAAACGGAGTCACCTAGTGCAG | 8950 fluorescence intensity (a.u.) |
| GCGGTGGAGGCGGTGGCGGTGGTGGCGGTGGTGGAGGATGCGGAGTCACCTAGTGCAG | 21200 fluorescence intensity (a.u.) |
| GGCAATCCGGTGCTCCTTGTCTGAACTCTCTCAATCTCAACGGAGTCACCTAGTGCAG | 8040 fluorescence intensity (a.u.) |
| CGTGGGTAATTTGGTTCCTCTTCTTTTTTTGGCTTCCTTTCGGAGTCACCTAGTGCAG | 8440 fluorescence intensity (a.u.) |
| AACCACCTGAATTTCGTCGAATTTTACCAATTCTGCTGAACGGAGTCACCTAGTGCAG | 9120 fluorescence intensity (a.u.) |
| TGGGAGCTTTGCTTGGGGTGTGTGTGTGTTTGGGTGGTGCCGGAGTCACCTAGTGCAG | 10900 fluorescence intensity (a.u.) |
| TTCTTCGTTTTTCTGAGTACGATCTCCCAGGGTTATAATCCGGAGTCACCTAGTGCAG | 8850 fluorescence intensity (a.u.) |
| GTCGGTGGAGCGGCCCTTTTTATTTCTGTGGGAGGAGGGTCGGAGTCACCTAGTGCAG | 9300 fluorescence intensity (a.u.) |
| ATATTTCTATGATTCTATCCCCTCCAGATTTATCGGCGCCCGGAGTCACCTAGTGCAG | 8310 fluorescence intensity (a.u.) |
| GAGTTTTCCGTGTGGAGGGTGTGGATTTTTTCGTGTGTTCCGGAGTCACCTAGTGCAG | 15500 fluorescence intensity (a.u.) |
| ACTCCATTTACGGGCAACTCTTGCTTGCGCAACGGGCCTTCGGAGTCACCTAGTGCAG | 8790 fluorescence intensity (a.u.) |
| ATTTCACATGGCAAGATCCACGATGACTGAATTATCACACCGGAGTCACCTAGTGCAG | 8200 fluorescence intensity (a.u.) |
| TCCTTTTTTTTGGGTGCTTTTCTTTTGTATAGCACTGTACCGGAGTCACCTAGTGCAG | 65500 fluorescence intensity (a.u.) |
| AGGAGAGAAAGGAAGGTGGTGTGGGTGGTTGGTGGTGGTGCGGAGTCACCTAGTGCAG | 10300 fluorescence intensity (a.u.) |
| GTTTTACACTATTCACGTTCAACGTTTGACCGTTCGTCTTCGGAGTCACCTAGTGCAG | 13400 fluorescence intensity (a.u.) |
| GTGGGGTTTTCGATGGTGTTTCATTCTTTTTCTCAATGTACGGAGTCACCTAGTGCAG | 20300 fluorescence intensity (a.u.) |
| CTACTAGTACAGGCTATATCGCTTACTCCCTTTGTCCTAACGGAGTCACCTAGTGCAG | 8420 fluorescence intensity (a.u.) |
| GTAAATCCGCTCCAATTGACTCTACCAACCCACCCGTGCTCGGAGTCACCTAGTGCAG | 9420 fluorescence intensity (a.u.) |
| TCTTCCTCATGCGATTTGGTTGGTTGGTTTGACGCTACACCGGAGTCACCTAGTGCAG | 13600 fluorescence intensity (a.u.) |

| Sequence | binding signal |
| --- | --- |
| GAGCTCGGCGAAATCGATCTGTGGGAGGGAGGGCGGCGAGCGGAGTCACCTAGTGCAG | 9110 fluorescence intensity (a.u.) |
| TCCTACCTACAGCTATAGCTGCGTGCCGGGGTTGGGGCTGCGGAGTCACCTAGTGCAG | 8750 fluorescence intensity (a.u.) |
| TAATGTCCCTATTTTGTTATAGTGTTCCTCCAATAATCTGCGGAGTCACCTAGTGCAG | 8290 fluorescence intensity (a.u.) |
| TCATTCTTTTTCTCAATGTACTTGGATTTTTTTCATGTTTCGGAGTCACCTAGTGCAG | 12200 fluorescence intensity (a.u.) |
| ACCTTAATTAATTAATCTTGTTTTCTCATGGAGTTGTCATCGGAGTCACCTAGTGCAG | 10400 fluorescence intensity (a.u.) |
| CCCTTTTTTATACCGTGGCATATCTCTCTGCATTTAATCTCGGAGTCACCTAGTGCAG | 13700 fluorescence intensity (a.u.) |
| CTCTCTCCACCCTCAGCCGCCACACTCCCATCCATTCTCCCGGAGTCACCTAGTGCAG | 9060 fluorescence intensity (a.u.) |
| ACCCTCCGTTTCTAAATATTTAACACCGTTGACTTTTTAGCGGAGTCACCTAGTGCAG | 23700 fluorescence intensity (a.u.) |
| GCCCAGCCCAGGCCCACCTTATGTTTTGTTGCATCTCTACCGGAGTCACCTAGTGCAG | 10700 fluorescence intensity (a.u.) |
| TGTTTTCTGTTCTTTGTTGACTTTAAGTCGCTAAATTTTGCGGAGTCACCTAGTGCAG | 11500 fluorescence intensity (a.u.) |
| GCTTGGATTTTTTTTGTTGCTTTTGGTTGTTGTGATCCCTCGGAGTCACCTAGTGCAG | 11800 fluorescence intensity (a.u.) |
| TTTTGCCATCTGGTAATCCCTCTACCACCAACAGCTACAACGGAGTCACCTAGTGCAG | 9220 fluorescence intensity (a.u.) |
| CTTGCTCTCCTCTCTCGTGCTCCATCGATCGATCGATCTCCGGAGTCACCTAGTGCAG | 9660 fluorescence intensity (a.u.) |
| TGTGGTGGCGAGCGGCACGGAGGCGGGGCGGTGGAGGGAGCGGAGTCACCTAGTGCAG | 9670 fluorescence intensity (a.u.) |
| TACCCACACACACACAAGAACACGCGCCACATTTGTCATTCGGAGTCACCTAGTGCAG | 10900 fluorescence intensity (a.u.) |
| GCTGTTTGACTTTTTCTTAATTAAGCTTCTTTATGTTTGACGGAGTCACCTAGTGCAG | 19700 fluorescence intensity (a.u.) |
| TCTACACAATTCAAAATCCGGCCCTGTTTATTTTGTACTACGGAGTCACCTAGTGCAG | 8420 fluorescence intensity (a.u.) |
| GGGTTCTTTCTGTAGTAGGGGTTTTTCTTTGTTTTCTCTTCGGAGTCACCTAGTGCAG | 17700 fluorescence intensity (a.u.) |
| CTCTCTCTTCTTCTTCGTGTTGTTGTTTCTCTCTCTGTCTCGGAGTCACCTAGTGCAG | 11700 fluorescence intensity (a.u.) |
| TCTTTTGTCACATCTTTATAATATTGCCCATGGCACATACCGGAGTCACCTAGTGCAG | 8490 fluorescence intensity (a.u.) |
| GGGTGTAATTTTTGTTTTACATGTACGGAATTTTTTACTCCGGAGTCACCTAGTGCAG | 10800 fluorescence intensity (a.u.) |
| AATGGCTAGCGTATAATCTGTCTTGGAATCACTTTGCTGCCGGAGTCACCTAGTGCAG | 8120 fluorescence intensity (a.u.) |
| GATTTGGTGGGTTATAATTTTATAGTAAGAGGGGATTTTACGGAGTCACCTAGTGCAG | 16100 fluorescence intensity (a.u.) |
